Screens deposited in PubChem BioAssay by National Center for Advancing Translational Sciences (NCATS).
Shown are actives, neighbours in structure and some others; about 6.2% of the full set was active somewhere.
ATXN2 expr inh: Primary qHTS for Inhibitors of ATXN expression. Potency, µM (series often up to 57 µM), for the others: at the top dose activity change, negative = inhibition, actives largely listed as inhibitors. HEK-293 ATXN2-luciferase reporter, luminescence, 24 h. AID 1745845, 2022. actives 0.72% (n = 360,000); further: on the % scale 0 is the no-effect control and ±100 the full control effect; nearly all actives have a fitted effect of over 55% in size
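ATXN2-luciferase reporter cells (luciferase flanked by upstream and downstream ATXN2 gene portions) were treated 24 h at 37 °C with compounds at up to 57 uM. SteadyGlo luminescence gave expression; GF-AFC fluorescence gave viability.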
S2 tox: Viability Counterscreen for Primary qHTS for Inhibitors of ATXN expression | S2 cells (HEK-293 line with an ATXN2-luciferase reporter) viability, CellTiter-Fluor protease fluorescence, 24 h | Potency, µM (doses to about 56.7 µM), actives largely listed as cytotoxic | actives 0.49% (n = 400,000); further: nearly all actives have a fitted effect of over 40% in size
KB-3-1 tox: qHTS assay for MDR1-selective chemotherapeutics: Primary screen using the parental adenocarcinoma cell KB-3-1. KB-3-1 viability, CellTiter-Glo ATP luminescence, 72 h. Potency, µM (doses to about 46.1 µM), hits mostly cytotoxic. actives 1.4% (n = 400,000). AID 1347075, 2019; further: on the % scale 0 is the no-effect control and ±100 the full control effect; nearly all actives have a fitted effect of over 60% in size
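Screening of KB-3-1 cells (DMEM, 10% FBS, phenol-red free) ran from lowest to highest compound concentration; after 72 h at 37 °C viability was read luminescently and curves fitted.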
HT1080 IDH1KD tx: qHTS for induction of synthetic lethality in tumor cells producing 2HG: qHTS for the HT-1080-IDH1KD cell line | HT-1080 IDH1 knockdown viability, ATP luminescence, 48 h | Potency, µM (titrated, usually from 46.1 µM), inactives show at the highest dose activity, negative = toxicity, usual class: cytotoxic | actives 2% (n = 360,000) | AID 686971, 2013;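 further: 0% = DMSO wells and -100% = cell-free medium wells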
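After a 2 h attachment period, IDH1KD HT-1080 cells took pin-transferred compound for 48 h at 37 °C; ATP-based luminescence after 10 min room-temperature reagent incubation reported viability.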
KB-V1 MDR tox: qHTS assay for MDR1-selective chemotherapeutics: Primary screen using the drug-selected MDR subline cells KB-V1; KB-V1 MDR cells viability, CellTiter-Glo, 72 h; AID 1347076, 2019; actives 3.4% (n = 400,000); Potency, µM (doses to about 46.1 µM), usual class: cytotoxic; further: on the % scale 0 is the no-effect control and ±100 the full control effect; nearly all actives have a fitted effect of over 60% in size
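qHTS viability screen in drug-selected KB-V1 MDR cells: 72 h compound treatment at 37 degrees C, ATP luminescence end point.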
HT1080-NT tox: qHTS for induction of synthetic lethality in tumor cells producing 2HG: qHTS for the HT-1080-NT fibrosarcoma cell line | HT-1080-NT fibrosarcoma viability, CellTiter-Glo ATP luminescence, 48 h | AID 686970, 2013 | Potency, µM (series often up to 46.1 µM), for inactives: at the highest dose activity, negative = less viability, usual class: cytotoxic | actives 1.6% (n = 360,000);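 further: NT is the 2HG producing partner of a matched IDH1 knockdown line; 0% = DMSO-treated cells and -100% = media-only wells without cells; nearly all actives have a fitted effect of over 55% in size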
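Viability by CellTiter-Glo luminescence after 48 h compound exposure at 37C of HT-1080-NT cells (750/well, RPMI, 5% FBS). % activity scaled between DMSO wells and medium-only wells, then curve-fitted and categorized by curve class.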
An asterisk follows results filed as active; i = inactive; ? = inconclusive; / = not tested or not shown. The call rests on the fitted dose curve; in most records, active means well fitted curve in the direction sought with a large enough effect; inconclusive means small, poorly fitted or top-dose-only effect, or another doubt; inactive means no such curve, though single readings can be large; an effect the other way counts as inactive or inconclusive. Potency means the concentration at half of the fitted maximal effect.

SMILES	ATXN2 expr inh	S2 tox	KB-3-1 tox	HT1080 IDH1KD tx	KB-V1 MDR tox	HT1080-NT tox
CC(C)(C)C1CCC(CC2=C(O)c3ccccc3C(=O)C2=O)CC1 (centres undefined)	?	i	/	/	/	/
COc1ccc(Cc2nnc(NC(=O)c3ccc(OC(C)=O)cc3)s2)cc1OC	-18.5%	i	i	-7.6%	i	0.3%
CN(C)CCCC1Sc2ccccc2Sc2ccccc21 (centres undefined)	-32.4%	?	?	?	i	23.1µM*
Cc1nnc(C)n1/N=C/c1c(O)ccc2ccccc12	/	i	i	1.3%	?	-7.7%
CC(=O)c1c(N2CCCCC2)nc(=S)n(Cc2ccccc2)c1C	3.4%	i	?	-24.0%	i	1.5%
Cc1ccc(NC(=O)c2cc([N+](=O)[O-])ccc2N2CCOCC2)cc1S(=O)(=O)N1CCOCC1	-5.5%	i	i	-9.4%	i	-19.8%
CCC1=NN(C(=O)C(=O)NCCc2ccccc2)C(O)(C(F)(F)F)C1 (centres undefined)	-13.0%	i	i	17.8µM*	i	?
CCC(C)NC(=O)C1c2ccccc2C(=O)N1Cc1cc(OC)ccc1OC (centres undefined)	3.5%	i	i	11.4%	7.31µM*	9.2%
O=C(O)c1cccc(N/N=C/c2cccs2)c1	10µM*	?	i	-6.8%	i	-6.1%
CC(CN1CCN(CC(C)C(=O)c2ccccc2)CC1)C(=O)c1ccccc1 (centres undefined)	3.3%	i	i	2.1%	i	-5.3%
O=C(CN(Cc1ccccc1)S(=O)(=O)c1ccccc1)N/N=C/c1ccc2c(c1)OCO2	-12.3%	i	i	?	i	?
Nc1ccc(C(=O)N/N=C/c2cn(Cc3ccccc3)c3ccccc23)cc1	-18.3%	i	?	?	29.1µM*	-16.8%
COc1ccccc1N1CCN(C(=O)c2c(-c3ccccc3)noc2C)CC1	-35.5%	?	4.61µM*	14.6µM*	?	?
CCN(CC)CCCN=C1N[C@@H](c2cccc(F)c2)C(C(=O)OC)=C(C)N1Cc1ccccc1	22.4µM*	25.1µM*	?	?	?	?
COc1cccc(OC)c1CN1CCC2(CCC(CNC(=O)c3ccccc3)O2)CC1 (centres undefined)	/	i	/	/	/	/
Oc1cccc(/C=C/c2ccc3cccc(O)c3n2)c1	122.2%	i	?	?	?	32.6µM*
CCn1ccc2cc(S(=O)(=O)N3CCCN(C(=O)Nc4ccccc4C(F)(F)F)CC3)ccc21	9.1%	i	i	/	?	/
CC(=O)SC[C@@H](C)C(=O)N1CCC[C@H]1C(=O)N[C@@H](Cc1ccccc1)C(=O)O	-29.7%	i	/	/	/	/
Cc1[nH]n(-c2ccccc2)c(=O)c1N=Nc1nccs1	22.4µM*	/	i	3.98µM*	?	11.2µM*
COc1cccc(Nc2nc(C(N)Cc3ccc(Cl)cc3)cs2)n1 (centres undefined)	25.1µM*	31.6µM*	i	16.4µM*	i	23.1µM*
CC(C)(C)c1ccc(C(=O)Nc2ccc(CC(=O)O)cc2)o1	0.398µM*	i	i	5.3%	i	9.3%
O=C(CN1C(=O)S/C(=C/C=C/c2ccccc2)C1=O)Nc1ccc(C(=O)O)cc1	30.7%	i	i	0.7%	i	6.5%
CC(C(=O)Nc1ccccc1)c1ccc(-c2ccccc2)c(F)c1 (centres undefined)	-28.6%	i	?	20.6µM*	i	?
O=C(OCC1CCCO1)c1ccc2c(c1)N(Cc1ccccc1)C(=O)c1ccccc1S2(=O)=O (centres undefined)	-5.8%	i	i	/	i	/
O=C1CCc2cc(S(=O)(=O)Nc3cccc(B(O)O)c3)ccc2N1	/	/	i	/	i	/
SMILES	ATXN2 expr inh	S2 tox	KB-3-1 tox	HT1080 IDH1KD tx	KB-V1 MDR tox	HT1080-NT tox
CCC(=O)c1ccccc1OCCCN1CCC(Cc2ccccc2)CC1	?	?	?	?	?	18.4µM*
COc1ccc(C)cc1NC(=O)CCn1nc(C)cc1C	9.9%	i	i	/	i	/
COc1cc(CN2CCCC(CO)(Cc3cccc(Cl)c3)C2)cc(OC)c1O (centres undefined)	-16.0%	/	i	-0.2%	i	-13.2%
COc1ccc2nc(-c3ccccc3)cc(C(=O)N3CCC3)c2c1	/	/	i	-8.5%	i	-0.6%
O=C(O)c1ccc(NC2=C/C(=N/S(=O)(=O)c3ccccc3)c3ccccc3C2=O)cc1	35.5µM*	/	18.4µM*	5.8µM*	?	4.11µM*
Cc1[nH]n(-c2ccc([N+](=O)[O-])cc2)c(=O)c1C=NCC1CCCO1 (centres undefined)	30.9%	i	?	-16.8%	?	-25.9%
Cc1cc(C)cc(NC(=O)C(c2ccccc2)N2CCN(CC(=O)NC3CC3)CC2)c1 (centres undefined)	-0.5%	i	i	-3.0%	16.4µM*	-7.3%
Nc1cc([N+](=O)[O-])ccc1OCc1ccccc1	22.3%	i	i	-15.2%	?	-2.8%
CCOC(=O)CS(=O)(=O)c1nc(-c2ccc(F)cc2)cc(C(F)(F)F)n1	?	/	3.26µM*	13µM*	i	6.51µM*
CC1=CC(C)C(/C=N/n2cnnc2)C(C)C1 (centres undefined)	-1.4%	i	i	5.2%	i	5.3%
CC1Cc2ccccc2N1C(=S)Nc1ccc(S(N)(=O)=O)cc1 (centres undefined)	-11.0%	i	?	-1.6%	18.4µM*	-2.8%
COc1cccc(OC)c1C(=O)Nc1cccc(S(=O)(=O)Nc2ccccc2Cl)c1	9.4%	i	i	0.6%	i	-0.4%
COCCN(C(=O)Cc1cccs1)c1nnc(-c2ccncc2)s1	3.5%	i	i	-3.1%	i	-4.0%
COc1cc(OC)nc(Nc2nc(C(N)Cc3ccc(C(F)(F)F)cc3)cs2)n1 (centres undefined)	?	?	?	?	?	18.4µM*
Cc1ccc(N2CC(C(=O)Nc3nc4ccc(S(C)(=O)=O)cc4s3)CC2=O)cc1 (centres undefined)	3.3%	i	?	-8.8%	6.51µM*	-0.2%
O=C(N/N=C/c1cn(-c2ccccc2)nc1-c1cc2ccccc2o1)c1ccccc1Br	53.2%	i	?	11.6µM*	?	?
O=S(=O)(/N=C/c1ccccc1O)c1cccs1	-7.7%	i	?	8.2%	i	4.9%
